Reference: PubChem BioAssay (NCATS)
Where “and” joins values, the source holds several entries; their conditions need not be identical. Equal values may be shown once. Records with an inconclusive call do not appear. Where a call stands in place of a potency, no number is given. Calls of active or inactive are those of the source. Unless noted, calls follow the shape of the dose curve; as a rule, active = well fitted curve in the direction sought with a large enough effect; inconclusive = small, poorly fitted or top-dose-only effect, or another doubt; inactive = no such curve, though single readings can be large; an effect the other way counts as inactive or inconclusive.

Key:
[1] = Cell Viability - Jurkat (AID 426;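 active = dose-dependent loss of cell ATP signal giving a full or clear fitted curve, ranked by lower potency value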;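 also: potency is read from the fitted curve at half-maximal effect; cells exposed to compound for 40 hours at 37 °C before ATP read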); settings: qHTS
How it was run: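 Seed 5000 Jurkat E6-1 cells/well; add compound; incubate 40 hr at 37 °C; add CellTiter-Glo; wait 20 min at room temperature; read luminescence. Fit concentration-response with Hill equation for AC50.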

[2] = Cell Viability - Hek293 (AID 427;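 active = compounds whose dose-response curve shows a full or clear partial loss of cell viability, called from curve shape rather than a numeric limit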;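 also: potency is read from the fitted curve at half-maximal effect; cells exposed to compound for 40 hours at 37 °C before reading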); settings: qHTS
How it was run: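 qHTS, human embryonic kidney (adenovirus-transformed) cells; 40 hr cpd, 37 °C; CellTiter-Glo ATP luminescence. Norm: DMSO = 0, 100 uM tamoxifen = 100% inhibition. Hill-fit AC50.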

[3] = Cell Viability - NIH 3T3 (AID 541); settings: NIH 3T3 cell viability, qHTS; activity change, negative = cytotoxicity: at 92.2 µM (top of the series);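 also: cells exposed to compound for 40 hours; nearly all actives have a fitted effect of over 25% in size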
How it was run: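 AC50 values reflect concentration-dependent loss of intracellular ATP in NIH 3T3 cells after 40 hr treatment in complete culture medium, quantified by luciferase-based luminescence.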

[4] = Cellular Toxicity (caspase-3) NIH 3T3 (AID 666);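 also: caspase signal read after 16 h compound exposure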
How it was run: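 Concentration-response qHTS in NIH 3T3 mouse fibroblasts scores caspase-3/7 activation as rising luminescence after 16 hr compound exposure. Signals are scaled between DMSO-only and 100 uM tamoxifen.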

[5] = Cell Viability - LYMP2-001 (AID 921);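 also: cells exposed to compound for 24 h at 37 °C; nearly all actives have a fitted effect of over 70% in size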
How it was run: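 CellTiter-Glo luminescence (intracellular ATP) after 24 hr compound exposure at 37 C, 2500 lymphoblastoid cells/well in complete medium. AC50 fitted with standard Hill equation; tetraoctylammonium bromide positive control.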

[6] = Cell Viability - LYMP2-021 (AID 974);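 also: compound exposure lasts 24 hours at 37 °C; nearly all actives have a fitted effect of over 55% in size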
How it was run: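 Concentration-response cytotoxicity in a human lymphoblastoid line: 24 hr treatment at 37 C in complete culture medium, tetraoctylammonium bromide as positive control, luminescent ATP quantitation as viability measure.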

[7] = Cell Viability - LYMP2-010 (AID 981);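 also: cells exposed to compound for 24 hours at 37 °C; nearly all actives have a fitted effect of over 55% in size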
How it was run: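 Acute toxicity is scored as a concentration-dependent loss of cellular ATP in human lymphoblastoid cells after 24 hr compound exposure in complete medium. Tetraoctylammonium bromide is the positive control.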

[8] = Cell Viability - LYMP2-012 (AID 982);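 also: cellular ATP by luciferase luminescence where a drop means cytotoxicity; cells exposed to compound for one day before reading; nearly all actives have a fitted effect of over 55% in size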
[9] = Cell Viability - LYMP2-016 (AID 984);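 also: cells exposed to compound for 24 hours at 37 °C; nearly all actives have a fitted effect of over 55% in size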
How it was run: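 qHTS, 1536-well: 2500 LYMP2-016 cells/well, 5 hr 37 C, compound added, 24 hr 37 C, CellTiter-Glo 30 min RT, luminescence. Tetraoctylammonium bromide positive control. AC50 via Hill fit.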

[10] = Cell Viability - LYMP2-018 (AID 985); also: nearly all actives have a fitted effect of over 50% in size
How it was run: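 Acute cytotoxicity is scored as a concentration-dependent drop in intracellular ATP after 24 hr exposure of the lymphoblastoid line in complete culture medium, measured by luciferase luminescence. Potency is expressed as AC50 from Hill modelling.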

[11] = Cell Viability - LYMP2-020 (AID 986)
How it was run: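 Acute cytotoxicity in a human lymphoblastoid line is scored as a concentration-dependent fall in cellular ATP after 24 hr at 37 C in complete medium. The positive control is tetraoctylammonium bromide, and potency is given as Hill-fit AC50.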

[12] = Cell Viability - LYMP2-022 (AID 987); also: nearly all actives have a fitted effect of over 55% in size
How it was run: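 Acute toxicity in a human lymphoblastoid line is scored as decreased intracellular ATP after 24 hr compound treatment at 37 C. ATP is measured by CellTiter-Glo luminescence; curves are fitted with the Hill equation to give AC50.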

[13] = Cell Viability - LYMP2-024 (AID 988); also: nearly all actives have a fitted effect of over 60% in size
How it was run: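 Acute toxicity is measured as concentration-dependent loss of intracellular ATP in a human lymphoblastoid line treated 24 hours at 37 C. Luciferase luminescence quantifies ATP; AC50 values come from standard Hill-equation modelling.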

[14] = Cell Viability - LYMP2-026 (AID 989);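 also: cells exposed to compound for 24 h at 37 °C; nearly all actives have a fitted effect of over 50% in size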
How it was run: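 Concentration-dependent loss of intracellular ATP in human lymphoblastoid cells after 24 hr at 37 C, quantified by luciferase luminescence. AC50 derived from standard Hill equation.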

[15] = qHTS Assay for Identification of Small Molecule Inducers of Hypoxia Response (AID 2120; active = well fitted curve in the direction sought with a large enough effect in the signal ratio, with a control signal flat, not every such curve was filed as active; the % refers to the signal ratio)
How it was run: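 Induction of beta-lactamase reporter activity was measured in CellSensor HRE-bla ME-180 cells after 17 h compound treatment at 37 degrees C, using CCF4 substrate and the 460nm/530nm emission ratio to derive AC50 values.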

[16] = qHTS assay for small molecule agonists of retinoid X receptor alpha signaling (AID 588544; calls by dose curve); settings: HEK293T RXRa-UAS-bla, beta-lactamase reporter, 18 h; 530 nm emission
[17] = biological target: Retinoic acid receptor RXR-alpha (Homo sapiens) (UniProt P19793); experiment: as above
Chain of Retinoic acid receptor RXR-alpha (Homo sapiens) (P19793 whole entry, looked up): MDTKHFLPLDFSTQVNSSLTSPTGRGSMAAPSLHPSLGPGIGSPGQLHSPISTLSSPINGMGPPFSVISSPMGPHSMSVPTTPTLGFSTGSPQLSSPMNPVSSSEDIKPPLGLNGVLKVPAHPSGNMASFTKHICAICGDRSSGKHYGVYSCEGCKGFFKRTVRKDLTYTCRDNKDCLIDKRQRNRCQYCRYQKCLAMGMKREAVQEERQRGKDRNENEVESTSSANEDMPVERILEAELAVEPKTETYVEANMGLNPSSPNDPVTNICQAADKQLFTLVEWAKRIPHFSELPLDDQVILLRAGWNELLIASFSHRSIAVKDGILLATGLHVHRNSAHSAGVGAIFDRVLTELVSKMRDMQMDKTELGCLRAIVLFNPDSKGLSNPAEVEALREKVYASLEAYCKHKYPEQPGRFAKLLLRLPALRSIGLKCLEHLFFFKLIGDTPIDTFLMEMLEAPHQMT

[18] = biological target: Thyroid hormone receptor beta (Homo sapiens) (UniProt P10828); experiment: qHTS assay for small molecule antagonists of thyroid hormone receptor beta signaling (AID 588547; active = well fitted inhibition curve with a large enough effect in the signal ratio, with a control signal flat, not every such curve was filed as active; the % refers to the signal ratio;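 also: cells stimulated with 0.4 nM T3 agonist during compound exposure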); settings: TR-UAS-bla HEK293, beta-lactamase ratio, antagonist mode, 18 h
Chain of Thyroid hormone receptor beta (Homo sapiens) (P10828 whole entry, looked up): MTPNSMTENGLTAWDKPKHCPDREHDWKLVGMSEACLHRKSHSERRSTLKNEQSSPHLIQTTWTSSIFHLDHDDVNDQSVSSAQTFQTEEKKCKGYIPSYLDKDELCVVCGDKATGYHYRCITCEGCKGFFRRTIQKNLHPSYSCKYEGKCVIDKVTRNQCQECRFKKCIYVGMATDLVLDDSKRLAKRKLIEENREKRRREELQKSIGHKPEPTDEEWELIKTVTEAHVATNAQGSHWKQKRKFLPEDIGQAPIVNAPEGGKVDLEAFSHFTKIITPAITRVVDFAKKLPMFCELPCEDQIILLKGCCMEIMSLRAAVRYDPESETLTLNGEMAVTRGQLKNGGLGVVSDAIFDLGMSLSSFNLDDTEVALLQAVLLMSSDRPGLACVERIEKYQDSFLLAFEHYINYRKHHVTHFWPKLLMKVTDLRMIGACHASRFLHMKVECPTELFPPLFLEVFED
How it was run: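 TR-UAS-bla GripTite HEK293 cells in 2% charcoal/dextran FBS medium; compounds 0.59 nM to 92 uM with T3 at 0.4nM final, 18 h at 37 C. Beta-lactamase read by CCF4 fluorescence (460/530 nm); Hill fits gave IC50 and efficacy.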

[19] = qHTS assay for small molecule disruptors of the mitochondrial membrane potential - 5 hr assay (AID 651755; calls by dose curve; also: nearly all actives have a fitted effect of over 40% in size)
How it was run: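 HepG2 cells (2,000/well), attached overnight, exposed to compound 5 hr at 37C, then Mito-MPS dye 30 min. Fluorescence read for monomers (490/535 nm) and aggregates (540/590 nm).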

[20] = biological target: Tumor necrosis factor (Homo sapiens) (UniProt P01375); experiment: qHTS assay to identify small molecules that stimulate Tumor Necrosis Factor-alpha (TNF-alpha) secretion (AID 651757; active = well fitted curve in the direction sought with a large enough effect in the signal ratio; the % refers to the signal ratio)
Chain of Tumor necrosis factor (Homo sapiens) (P01375 whole entry, looked up): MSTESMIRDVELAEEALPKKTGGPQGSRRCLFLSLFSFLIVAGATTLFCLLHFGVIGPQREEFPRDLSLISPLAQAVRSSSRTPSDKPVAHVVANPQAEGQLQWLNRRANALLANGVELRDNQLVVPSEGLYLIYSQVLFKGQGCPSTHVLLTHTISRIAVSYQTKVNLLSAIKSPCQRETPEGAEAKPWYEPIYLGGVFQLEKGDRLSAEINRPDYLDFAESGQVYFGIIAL
How it was run: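 Secreted TNF-alpha from compound-treated THP-1 cells (17 hrs, 37 C) was quantified with a homogeneous time-resolved fluorescence antibody assay.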

Compound	Potency [1]	Potency [2]	activity change, negative = cytotoxicity [3]	outcome [4]	Potency [5]	Potency [6]	Potency [7]	Potency [8]	Potency [9]	Potency [10]	Potency [11]	Potency [12]	Potency [13]	Potency [14]	outcome [15]	max response [16]	Potency [17]	activity change % (negative = inhibition) [18]	Potency [19]	outcome [20]
CCCSC(=O)Cl	> 92 µM (inactive)	> 92 µM (inactive)	-26.8% (inactive)	inactive	inactive	inactive	inactive	inactive	inactive	inactive	inactive	inactive	inactive	inactive	inactive	-2.47%	inactive	-14.3% (inactive)	inactive	inactive
CC(Cl)Cl	> 92 µM (inactive)	> 92 µM (inactive)	-15.4% (inactive)	inactive	inactive	inactive	inactive	inactive	inactive	inactive	inactive	inactive	inactive	inactive	inactive	-6.24%	inactive	-1.63% (inactive)	inactive	inactive
O=C(Cl)/C=C/C(=O)Cl	> 92 µM (inactive)	> 92 µM (inactive)	9.76% (inactive)	inactive	inactive	inactive	inactive	inactive	inactive	inactive	inactive	inactive	inactive	inactive	inactive	-9%	inactive	2.64% (inactive)	inactive	inactive
Cc1cccc([N+](=O)[O-])c1	> 92 µM (inactive)	> 92 µM (inactive)	-17.5% (inactive)	inactive	inactive	inactive	inactive	inactive	inactive	inactive	inactive	inactive	inactive	inactive	inactive	2.54% and -15.5%	inactive		inactive	inactive
c1ccc2c(c1)CCCC2	> 92 µM (inactive)	> 92 µM (inactive)	9.7% (inactive)	inactive	inactive	inactive	inactive	inactive	inactive	inactive	inactive	inactive	inactive	inactive	inactive	-21.1%	inactive	3.81% (inactive)	inactive	inactive
S=C=Nc1cccc2ccccc12	> 92 µM (inactive)	> 92 µM (inactive)	1.16% (inactive)	inactive	inactive	inactive	inactive	inactive	inactive	inactive	inactive	inactive	inactive	inactive	inactive	6.51%	inactive	-1.91% (inactive)	inactive	inactive
O=NN(c1ccccc1)c1ccccc1	> 92 µM (inactive)	> 92 µM (inactive)	-6.8% (inactive)	inactive	inactive	inactive	inactive	inactive	inactive	inactive	inactive	inactive	inactive	inactive	inactive	-13.1% and -6.23%	inactive	-20.2% (inactive) and 4.93% (inactive)	inactive	inactive
CCCCCCCC(=O)Cl	> 92 µM (inactive)	> 92 µM (inactive)	5.37% (inactive)	inactive	inactive	inactive	inactive	inactive	inactive	inactive	inactive	inactive	inactive	inactive	inactive	12.8%	inactive	11.9% (inactive)	inactive	inactive
O=[N+]([O-])c1cccc2ccccc12	> 92 µM (inactive)	> 92 µM (inactive)	3.57% (inactive)	inactive	inactive	inactive	inactive	inactive	inactive	inactive	inactive	inactive	inactive	inactive	inactive	-3.41% and -2.17%	inactive	7.72% (inactive) and 4.17% (inactive)	inactive	inactive
C=CCOC(=O)c1ccccc1N	> 92 µM (inactive)	> 92 µM (inactive)	-10.8% (inactive)	inactive	inactive	inactive	inactive	inactive	inactive	inactive	inactive	inactive	inactive	inactive	inactive	1.54%	inactive	-21.1% (inactive)	inactive	inactive
